From PubChem BioAssay
SMN2 splice up – qHTS Assay for Enhancers of SMN2 Splice Variant Expression | Potency, µM (titrated, usually from 46.1 µM), most hits filed as activators | 2.8% of 210,000 active | AID 1458, 2008 | HEK293 SMN2-luciferase splicing reporter, luminescence, 30-36 h; also: nearly all actives have a fitted effect of over 55% in size
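HEK293 cells carry an SMN2 […]–luciferase reporter in which exon 7 inclusion puts luciferase in frame. Cells were plated 10-12 h before compound addition, then incubated 30-36 h at 37C. ONE-Glo luminescence was read; sodium butyrate at 4.5 mM final served as control.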
NPC1 promoter act – qHTS Assay for NPC1 Promoter Activators; Huh7 NPC1 promoter luciferase reporter, 24 h; Potency, µM (highest dose often 9.22 µM), usual class: activators; 2.4% of 320,000 active; also: nearly all actives have a fitted effect of over 60% in size
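Huh7 reporter cells (NPC1 promoter driving luciferase) are dosed with compound for 24 h at 37 °C, 5% CO2; luciferase detection reagent is then added and luminescence measured after 10 min at ambient temperature.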
uPA surface inh – qHTS for Inhibitors of Cell Surface uPA Generation; cell surface uPA generation assay, qHTS; Potency, µM (series often up to 38.3 µM), usual class: inhibitors; 0.31% of 330,000 active; active = well fitted inhibition curve with a large enough effect; inconclusive = small, poorly fitted or top-dose-only effect; inactive = no such curve, though single readings can be large or run the other way; tested in mouse RAW 264.7 cells; also: nearly all actives have a fitted effect of over 55% in size
Rab9 prom act – qHTS Assay for Rab9 Promoter Activators; Huh7 Rab9 promoter-luciferase reporter, luminescence, 24 h; Potency, µM (doses to about 9.22 µM), actives largely listed as activators; 2.8% of 320,000 active; AID 485297, 2010; also: nearly all actives have a fitted effect of over 60% in size
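Luminescence from Amplite-detected luciferase (10 minutes, ambient) reports Rab9 promoter activation. Before that, stable Rab9-luciferase Huh7 cells (1500/well, reduced-serum OP-MEM I plus 10% FBS) were exposed to compound for 24 hours at 37C.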
ELG1 genotox – qHTS screen for small molecules that induce genotoxicity in human embryonic kidney (HEK293T) cells expressing luciferase-tagged ELG1. HEK293T ELG1-luciferase reporter, luminescence, 16 h. Potency, µM (top dose mostly 46 µM), most hits filed as activators. 1.3% of 330,000 active; also: nearly all actives have a fitted effect of over 60% in size
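Screening used a luciferase reporter fused to human ELG1 in HEK293T cells. Luminescence was read on a CCD plate imager after 16 hr exposure and 30 min ONE-Glo incubation.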
FLuc counter – qHTS profiling assay for firefly luciferase inhibitor/activator using purifed enzyme and Km concentrations of substrates (counterscreen for miR-21 project); Luciferin 4-monooxygenase (Photinus pyralis), P08659; purified FLuc, Km substrates, luminescence inhibition; Potency, µM (top dose mostly 57.5 µM), hits mostly inhibitors; 6.9% of 360,000 active; AID 588342, 2011; also: nearly all actives have a fitted effect of over 55% in size
Target sequence (P08659 whole entry, looked up): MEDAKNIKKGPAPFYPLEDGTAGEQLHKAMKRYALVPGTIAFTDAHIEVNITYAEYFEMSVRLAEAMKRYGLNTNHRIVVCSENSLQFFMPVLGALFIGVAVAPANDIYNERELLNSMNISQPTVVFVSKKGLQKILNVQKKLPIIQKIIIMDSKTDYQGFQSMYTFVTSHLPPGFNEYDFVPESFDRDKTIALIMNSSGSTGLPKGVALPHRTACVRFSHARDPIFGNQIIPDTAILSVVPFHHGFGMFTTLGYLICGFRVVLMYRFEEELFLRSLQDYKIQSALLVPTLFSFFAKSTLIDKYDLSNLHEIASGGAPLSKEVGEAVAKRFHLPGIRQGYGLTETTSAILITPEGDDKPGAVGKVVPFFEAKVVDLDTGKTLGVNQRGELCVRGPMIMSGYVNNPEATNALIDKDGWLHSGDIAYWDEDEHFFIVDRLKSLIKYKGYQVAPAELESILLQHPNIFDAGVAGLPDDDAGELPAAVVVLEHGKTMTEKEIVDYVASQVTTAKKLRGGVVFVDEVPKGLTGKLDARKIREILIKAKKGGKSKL
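Purified P. pyralis luciferase (10nM final) with 10uM D-luciferin and 10uM ATP (Km levels) in 50mM Tris acetate pH 7.5, 10mM Mg acetate, 0.01% Tween-20, 0.05% BSA; qHTS 6-point titration, ~60 µM downward; luminescence read.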
Hits are given with their value; – = inactive; ? = inconclusive; · = not tested or not shown; [ ] = another dose, or the depositor's remark. Compounds with a hit are over-represented: about 7.3% of the library has one in this group of screens. Unless noted, calls follow the shape of the dose curve; as a rule, active = well fitted curve in the direction sought with a large enough effect; inconclusive = small, poorly fitted or top-dose-only effect, or another doubt; inactive = no such curve, though single readings can be large; an effect the other way counts as inactive or inconclusive.

SMILES | SMN2 splice up | NPC1 promoter act | uPA surface inh | Rab9 prom act | ELG1 genotox | FLuc counter
Cn1c(=O)oc2cc(S(=O)(=O)N3CCCC(C(=O)NCc4ccc(F)cc4)C3)ccc21 (configuration not stated) | – | · | · | · | · | –
O=C(O)c1cc(-c2ccc(/C=C3\NC(=O)N(c4ccc(Cl)cc4)C3=O)o2)ccc1Cl | – | – | – | – | – | 19µM
Cc1cccc(OCCCC(=O)Nc2ccc(S(=O)(=O)Nc3nccs3)cc2)c1C | · | – | – | – | – | –
COc1cccc(NC(=S)Nc2cc(C)cc(C)n2)c1 | · | – | – | – | – | 2.1µM
COc1cc(/C=N/N=C2/NC(=O)C(CC(=O)O)S2)ccc1OCc1ccc(Cl)cc1 (configuration not stated) | 11µM | – | – | – | ? | 19µM
CCOC(=O)c1sc(-c2ccc(OC)cc2)cc1N | · | 2.2µM | – | 1.3µM | ? | ?
CCOC(=O)c1cnc2c(ccc3ccccc32)c1N | · | 1.6µM | – | 1.1µM | 8.2µM | ?
COc1ccc(C(=O)Oc2cccc(/C=N/NC(N)=S)c2)cc1 | ? | – | – | – | – | 12µM
O=C(Nc1ccccc1C(=O)N1CCCCC1)NC1CCCCC1 | · | – | – | – | – | –
CCN(CC)c1ccc(/C=N/NC(=O)c2ccc3nc[nH]c3c2)c(O)c1 | · | – | – | – | ? | 13µM
Cc1cccn2cc(COc3ccc(-c4ccccc4)cc3)nc12 | · | ? | – | ? | ? | 9.53µM
Cc1ccc(CCNC(=O)c2ccc3c(c2)nc2n3CCOC2)cc1 | · | · | · | · | · | –
Clc1ncnc2c1oc1ccccc12 | 13µM | – | – | – | ? | 9.5µM
C/C(CC(=O)Nc1ccc([N+](=O)[O-])cc1)=N\NC(=O)c1ccccc1O | · | – | – | – | – | 12µM
O=C(NCCNC(=O)c1ccc(Cl)cc1Cl)c1ccccn1 | · | – | – | – | – | –
CCOC(=O)Cc1csc(N/N=C\c2ccc(N(C)C)cc2)n1 | · | ? | – | – | – | 2.4µM
CCc1ccccc1Nc1ncnc2c1cnn2-c1ccc(C)cc1C | · | · | · | · | · | –
O=C(COC(=O)c1ccccc1)c1ccc(Br)cc1 | – | 2.2µM | – | 4µM | – | 0.54µM
N/C(=N\OCc1ccc([N+](=O)[O-])cc1)c1ccncc1 | 16µM | ? | – | – | ? | 15µM
Cc1ccc(C(=O)CSc2nc3cc(C(=O)NC4CCCC4)ccc3c(=O)n2CC2CCCO2)c(C)c1 (configuration not stated) | · | · | · | · | · | –
COC(=O)c1ccc(N=Nc2c(C)[nH]n(-c3ccccc3)c2=O)cc1 | · | – | – | – | – | –
O=C(N/N=C/c1ccccc1OCc1ccccc1)c1cccs1 | – | – | – | – | – | 4.26µM
NS(=O)(=O)c1ccc(NCc2c(F)cccc2Cl)cc1 | – | – | · | – | – | –
COc1ccc(OCC(=O)Nc2cccc(C(=O)Nc3ccccc3C(=O)O)c2)cc1 | – | – | – | – | – | 24µM
COc1ccc(CCNC(=O)c2ccc3c(c2)CCN3S(=O)(=O)c2ccccc2)cc1 | – | · | · | · | · | –
SMILES | SMN2 splice up | NPC1 promoter act | uPA surface inh | Rab9 prom act | ELG1 genotox | FLuc counter
Cc1nn(CC(=O)NCc2cccc(F)c2)c(=O)c2c(C)n(-c3ccc(Cl)cc3)nc12 | · | · | · | · | · | –
Cc1cccc(Nc2nnc(SCC(=O)NC(=O)CN3CCCC3=O)s2)c1 | · | – | ? | – | – | 9.5µM
Cc1ccc(NC(=O)c2ccc3c(c2)NC(=O)CS3)nc1 | · | ? | – | ? | 9.2µM | ?
COc1ccc(-n2nnnc2C2CCN(S(=O)(=O)c3cccc(Cl)c3C)CC2)cc1 | – | · | · | · | · | –
O=C(COc1ccc(Br)cc1CNC1CCCC1)Nc1ccccc1 | – | – | – | – | – | –
Cc1cc(C(F)(F)F)nc(-n2cc(-c3cccc(N)c3)nn2)n1 | · | – | – | – | – | –
CCOC(=O)C(=O)Nc1ccc(OCc2ccccc2)cc1 | · | – | – | – | – | ?
COc1ccc(-c2nc3ccccc3o2)cc1OC | · | ? | ? | – | ? | 10.7µM
CCN(C(=O)CSc1nc(-c2ccc(C(C)C)cc2)no1)c1ccccc1 | · | · | · | · | · | 9.53µM
COc1ccc2nc(-c3ccccc3)[nH]c2c1 | 6.3µM | 2.8µM | – | 1.6µM | 1.3µM | 2.1µM
Cc1c(Cl)cccc1NC(=O)Cn1c(=O)cc(C)c2c(C)nn(-c3cccc(F)c3)c21 | · | · | · | · | · | –
COc1ccc(C(=O)Nc2nnc(SCC(=O)NCC3CCCO3)s2)cc1OC (configuration not stated) | · | – | – | – | – | 12µM
N#C/C(=C\c1ccccn1)c1ccccn1 | · | – | – | ? | – | ?
Cc1nc(-c2ccncc2)sc1C(=O)Nc1ccc(Br)cc1 | – | – | – | – | – | –
O=C(N/N=C/c1cccc2nccnc12)c1ccncc1 | · | – | – | – | – | ?
COc1ccc(-c2nn(-c3ccccc3)cc2N)cc1 | 14.1µM | 3.55µM | – | 2.82µM | ? | 10.7µM
NCCCC[C@@H](N)C(=O)O | – | · | · | · | · | ·
Cc1ccc(NC(=O)Nc2cnc3ccccc3c2)cc1 | 12.6µM | 2.24µM | – | 1.26µM | ? | ?
O=C(CCSCc1ccccc1Cl)N1CCN(c2ccccn2)CC1 | – | ? | · | ? | – | 24µM
S=c1[nH]nc(-c2cc(-c3ccccc3)n[nH]2)n1/N=C/C=C/c1ccco1 | · | – | – | – | – | 13µM
CC(=O)N1CCc2c(sc3c2c(=O)n(-c2ccccc2C)c(=O)n3CC(=O)c2ccccc2)C1 | – | · | · | · | · | –
S=C(NCCc1ccccc1)Nc1ccc(Nc2ccccc2)cc1 | · | – | – | – | – | –
Cc1nnc(NC(=O)C2COc3ccccc3O2)s1 (configuration not stated) | – | ? | – | ? | ? | 23.9µM
